Here are results for 88 compounds from PubChem BioAssay AID722 (NMMLSC, 2007).

Screen size: about 1,300 compounds; about 40 (3%) were called active. Rule as the data show it: active = inhibition above about 30%; inactive = the rest. For the sample, actives were picked, then their nearest neighbours and some compounds at random.

For the assay, the target named is fMet-Leu-Phe receptor (Homo sapiens) (UniProt P21462). Briefly: FPR1 fluorescent ligand binding inhibitors, primary screen, cell-based, flow cytometry, SAR analysis (AID 722). The settings on record: FPR-expressing cells, stronger effect = higher value, concentration not given here. (A flow cytometer gives signals particle by particle.)
Chain of fMet-Leu-Phe receptor (Homo sapiens) (P21462 whole entry, looked up): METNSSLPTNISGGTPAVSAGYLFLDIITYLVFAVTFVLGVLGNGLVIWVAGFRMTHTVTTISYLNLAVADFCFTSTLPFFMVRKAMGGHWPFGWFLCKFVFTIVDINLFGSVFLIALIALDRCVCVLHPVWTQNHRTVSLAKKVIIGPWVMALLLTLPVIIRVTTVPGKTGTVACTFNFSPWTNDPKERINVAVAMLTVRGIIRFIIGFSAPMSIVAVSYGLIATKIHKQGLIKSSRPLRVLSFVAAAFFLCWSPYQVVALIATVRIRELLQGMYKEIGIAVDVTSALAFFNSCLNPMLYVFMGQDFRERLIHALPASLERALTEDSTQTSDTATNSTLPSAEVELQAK
The term inhibition denotes the drop in the measured response relative to a control, in per cent. For the compound `O=C1C(=O)N(c2nc3ccccc3s2)C(c2cccc(F)c2)/C1=C(\O)c1ccccc1` (stereo not drawn), the inhibition was 4.3% (inactive).

`COc1ccc(Oc2c(C(F)(F)F)oc3cc(OC(=O)c4c(OC)cccc4OC)ccc3c2=O)cc1`: the inhibition was 2.9% (inactive).

Regarding `COc1ccc(C2C(C(=O)c3cc4ccccc4o3)=C(O)C(=O)N2CCN(C)C)cc1OC` (stereo not drawn), the inhibition is 66.9% (active).

With `COc1cccc(C(=O)/C=C(\Nc2sc3c(c2C#N)CCC3)C(=O)O)c1`, the inhibition is -24.9% (inactive).

Turning to `CCc1ccc(C2/C(=C(/O)c3ccc(OC)cc3)C(=O)C(=O)N2CCc2c[nH]c3ccccc23)cc1` (stereo not drawn), the inhibition is 3% (inactive).

As to `COc1ccc(Cn2c(=S)[nH]c3cc4ccccc4cc3c2=O)cc1`, the inhibition was -2.8% (inactive).

As to `COCCCN1C(=O)C(=O)/C(=C(/O)c2ccccc2)C1c1ccc(C(C)C)cc1` (stereo not drawn), the inhibition was 54.4% (active).

Turning to `COc1ccc(C2/C(=C(/O)c3ccccc3)C(=O)C(=O)N2c2ccc(C)c(Br)c2)c(OC)c1` (stereo not drawn), the inhibition was -1.6% (inactive).

With `CCc1c(C)nc2c(C#N)c[nH]n2c1=O`, the inhibition is 0.5% (inactive).

As to `Cc1nc2c(-c3ccc(Cl)cc3)c[nH]n2c(=O)c1Cc1ccccc1`, the inhibition was -1.4% (inactive).

As for `O=C(O)CCCN1C(=O)C(=O)/C(=C(/O)c2ccccc2)C1c1ccc(F)cc1` (stereo not drawn), the inhibition is 5.5% (inactive).

In the case of `CCc1cc2c(=O)c(-c3nc4ccccc4n3C)c(C)oc2cc1OC(C)=O`, the inhibition is 78.9% (active).

`COc1ccc(C2C(C(=O)c3cccs3)=C(O)C(=O)N2CCCn2ccnc2)c(OC)c1` (stereo not drawn): the inhibition is 1.7% (inactive).

Consider `CC(C)c1ccc(C2/C(=C(\O)c3ccc(F)cc3)C(=O)C(=O)N2CCCN2CCOCC2)cc1` (stereo not drawn), for which the inhibition is -6% (inactive).

`COC(=O)c1c(NC(=O)c2ccoc2C)sc(C)c1C`: the inhibition is 5.4% (inactive).

With `Cc1ccccc1NC(=S)N(Cc1ccco1)C(C)c1ccccn1` (stereo not drawn), the inhibition is -1% (inactive).

On to `O=C(Oc1ccc2c(=O)c(-c3ccccc3Cl)c(C(F)(F)F)oc2c1)c1cccs1`, for which the inhibition was 70% (active).

As to `C=CCC(CC=C)(NC(=O)c1cccc(C)c1)c1ccccc1`, the inhibition is 0.8% (inactive).

In the case of `O=C1NC(c2ccc(Br)cc2)/C(=C(\O)c2ccc(Cl)cc2)C1=O` (stereo not drawn), the inhibition was 46.3% (active).

On to `COc1ccc(Cl)cc1N1C(=O)CSC1c1ccccc1F` (stereo not drawn), for which the inhibition was 4.1% (inactive).

Turning to `O=C1C(=O)N(Cc2cccnc2)C(c2ccc(Br)cc2)/C1=C(\O)c1ccc(F)cc1` (stereo not drawn), the inhibition is -5.5% (inactive).

Turning to `COc1cccc(C2C(C(=O)c3cc4ccccc4o3)=C(O)C(=O)N2CCCN(C)C)c1` (stereo not drawn), the inhibition was -4.2% (inactive).

Consider `CCc1cc2c(=O)c(-c3nc4ccccc4[nH]3)c(C)oc2cc1OC(C)=O`, for which the inhibition was -0.7% (inactive).

On to `Cc1ccc(C2/C(=C(/O)c3ccccc3)C(=O)C(=O)N2Cc2cccnc2)cc1` (stereo not drawn), for which the inhibition is 5.2% (inactive).

Take `COCCN1C(=O)C(O)=C(C(=O)c2cc3ccccc3o2)C1c1ccc(OCc2ccccc2)c(OC)c1` (stereo not drawn): the inhibition is -2.2% (inactive).

As to `CCOC(=O)Cc1c(C)nc2c(-c3ccccc3)c(-c3ccccc3)[nH]n2c1=O`, the inhibition was -11.4% (inactive).

Consider `O=C1C(=O)N(c2cccnc2)C(c2ccccc2[N+](=O)[O-])/C1=C(/O)c1ccccc1` (stereo not drawn), for which the inhibition was -2.9% (inactive).

For `O=C(Oc1ccc2c(=O)c(Oc3ccccc3Cl)c(C(F)(F)F)oc2c1)c1cccs1`, the inhibition was -8.1% (inactive).

`O=C(O)COc1ccc(N2C(=O)C(=O)/C(=C(\O)c3ccccc3)C2c2cccc(F)c2)cc1` (stereo not drawn): the inhibition is -6.1% (inactive).

For the compound `COc1cccc(Oc2c(C(F)(F)F)oc3cc(O)ccc3c2=O)c1`, the inhibition is 9.2% (inactive).

`CCCCN(Cc1ccco1)C(=O)c1noc2c1CCCCC2`: the inhibition is 0.1% (inactive).

`CC(C)C(=O)N(Cc1ccco1)S(=O)(=O)c1cccc2cccnc12`: the inhibition is 82.2% (active).

With `Cc1ccc(/C(O)=C2\C(=O)C(=O)NC2c2ccc(F)cc2)cc1` (stereo not drawn), the inhibition was 10% (inactive).

`Cc1ccc(C)c(Cn2c(=O)cc(C)c3c(C)nn(-c4cccc(F)c4)c32)c1`: the inhibition was -2.2% (inactive).

Take `COc1cc(C2C(C(=O)c3cc4ccccc4o3)=C(O)C(=O)N2CCN(C)C)cc(OC)c1OC` (stereo not drawn): the inhibition was -6.9% (inactive).

For `CCN(C(=O)c1noc2c1CCCCC2)c1cccc(C)c1`, the inhibition was -6.2% (inactive).

Take `CCc1cc2c(=O)c(-c3nc4ccccc4n3C)c(C)oc2c(CN2CCCCC2)c1O`: the inhibition was -12.9% (inactive).

With `COC(=O)c1ccc(C2C(C(C)=O)=C(O)C(=O)N2c2ccc(OCC(=O)O)cc2)cc1` (stereo not drawn), the inhibition was 2.2% (inactive).

Turning to `COC(=O)c1c(NC(=O)c2ccc(C)cc2)sc(C)c1C`, the inhibition is -13.3% (inactive).

`Cc1onc(-c2ccccc2Cl)c1C(=O)Oc1cccc(F)c1`: the inhibition was 3.6% (inactive).

As to `COc1ccc(C2/C(=C(\O)c3ccccc3)C(=O)C(=O)N2CCN2CCOCC2)c(OC)c1` (stereo not drawn), the inhibition is 17% (inactive).

Turning to `CCOC(=O)c1c(NC(=O)c2cc(C)no2)sc(C)c1C`, the inhibition is 2.2% (inactive).

`CCCN(C(=O)c1cccc(NC(=O)[C@H]2[C@@H]3C[C@@H]4[C@H]2C(=O)O[C@@H]4C3)c1)c1ccccc1F`: the inhibition was -2.9% (inactive).

In the case of `O=C(C1=C(O)C(=O)N(CCc2ccccc2)C1c1ccc([N+](=O)[O-])cc1)c1cccs1` (stereo not drawn), the inhibition was -7.4% (inactive).

For the compound `O=C1C(=O)N(Cc2cccnc2)C(c2ccc(Br)cc2)/C1=C(\O)c1ccccc1` (stereo not drawn), the inhibition is -0.7% (inactive).

Consider `COc1cccc(OC)c1C(=O)Oc1ccc2c(=O)c(-c3ccc(Cl)cc3)c(C(F)(F)F)oc2c1`, for which the inhibition was 4.7% (inactive).

Turning to `COc1ccc(-c2c(C)[nH]n3c(=O)c4c(nc23)CCCC4)cc1`, the inhibition is 73% (active).

In the case of `CN1C(=O)C(=O)/C(=C(\O)c2ccc(Cl)cc2)C1c1ccc(Cl)cc1` (stereo not drawn), the inhibition is -3.2% (inactive).

With `COc1ccccc1-c1c(C(F)(F)F)oc2cc(OC(=O)N3CCOCC3)ccc2c1=O`, the inhibition was 9.4% (inactive).

Regarding `O=C(c1cccs1)N1c2ncnn2C2(CCCCC2)[C@@H]2CCCC[C@@H]21`, the inhibition was 0.9% (inactive).

Regarding `O=C1C(=O)N(CCN2CCOCC2)C(c2cccc(Br)c2)/C1=C(\O)c1ccccc1` (stereo not drawn), the inhibition is 1.8% (inactive).

As to `Cc1cccc(N2C(=O)C(=O)/C(=C(/O)c3ccccc3)C2c2cccc(F)c2)c1` (stereo not drawn), the inhibition is 4.1% (inactive).

`CCOC(=O)C(C#N)C(c1ccc2c(c1)OCO2)c1ccccc1OC` (stereo not drawn): the inhibition was -0.7% (inactive).

Consider `COc1cc(C2C(C(C)=O)=C(O)C(=O)N2c2ccc(Br)cc2)ccc1O` (stereo not drawn), for which the inhibition is 35.8% (active).

In the case of `COc1ccccc1C1/C(=C(\O)c2ccc(C)cc2)C(=O)C(=O)N1Cc1cccnc1` (stereo not drawn), the inhibition was -4.4% (inactive).

For the compound `O=C1C(=O)N(c2nncs2)C(c2ccc(F)cc2)/C1=C(\O)c1ccccc1` (stereo not drawn), the inhibition is 5.9% (inactive).

Take `Cn1c(NCCO)nc2c1c(=O)n(Cc1ccc(F)cc1)c(=O)n2C`: the inhibition is -9.2% (inactive).

As for `COc1ccc(C2/C(=C(\O)c3ccc(F)cc3)C(=O)C(=O)N2c2nnc(C)s2)cc1` (stereo not drawn), the inhibition was 4.6% (inactive).

Turning to `COc1ccc(C2C(C(C)=O)=C(O)C(=O)N2Cc2ccco2)cc1OC` (stereo not drawn), the inhibition was 1.8% (inactive).

As for `COc1ccc(C2C(C(=O)c3cccs3)=C(O)C(=O)N2CCN2CCOCC2)cc1` (stereo not drawn), the inhibition is 9.7% (inactive).

Turning to `CC(=O)C1=C(O)C(=O)N(CCc2c(C)[nH]c3ccccc23)C1c1cccc([N+](=O)[O-])c1` (stereo not drawn), the inhibition was 9.3% (inactive).

For the compound `COc1ccc(C2C(C(=O)c3ccco3)=C(O)C(=O)N2CCN2CCOCC2)cc1OC` (stereo not drawn), the inhibition was -43.5% (inactive).

For `COc1ccc(-c2c(C)[nH]n3c(=O)cc(Cc4ccccc4)nc23)cc1`, the inhibition is -1.1% (inactive).

On to `COC(=O)c1c[nH]n2c(=O)cc(C3CCNCC3)nc12`, for which the inhibition was -1.9% (inactive).

As to `CCC(C)(C(=O)NC1CCCCC1)N(Cc1cccs1)C(C)=O` (stereo not drawn), the inhibition is 57.2% (active).

Take `CCOC(=O)c1cc2ccccc2n1CC(=O)c1ccccc1`: the inhibition was -0.2% (inactive).

Consider `O=C1OC(c2ccccc2F)/C(=C(/O)c2ccccc2)C1=O` (stereo not drawn), for which the inhibition is 2.1% (inactive).

For `CCOc1ccccc1C(=O)N(Cc1ccco1)Cc1ccco1`, the inhibition was -4.7% (inactive).

As for `CCOC(=O)c1sc(N2C(=O)C(=O)/C(=C(/O)c3ccccc3)C2c2ccc(C(C)C)cc2)nc1C` (stereo not drawn), the inhibition is 7.9% (inactive).

Regarding `COc1cccc(N(Cc2nnc3n2CCCCC3)C(=O)Nc2ccccc2)c1`, the inhibition is -7.8% (inactive).

With `N#CCn1c(=O)n(Cc2ccccc2)c(=O)c2oc3ccccc3c21`, the inhibition was -0.8% (inactive).

Consider `COc1ccccc1-c1c(C(F)(F)F)oc2cc(OC(=O)c3ccco3)ccc2c1=O`, for which the inhibition is 59% (active).

In the case of `O=C1C(=O)N(CCc2c[nH]c3ccccc23)C(c2ccc(Cl)cc2)/C1=C(/O)c1ccc(F)cc1` (stereo not drawn), the inhibition was 1.5% (inactive).

Turning to `CCCC(=O)N1CCc2cc(OC)c(OC)cc2C1COc1ccc(OC)cc1` (stereo not drawn), the inhibition is -2.3% (inactive).

As to `COc1ccc(C2/C(=C(\O)c3ccccc3)C(=O)C(=O)N2c2cccc(Cl)c2)c(OC)c1` (stereo not drawn), the inhibition is 47.6% (active).

On to `COCCN1C(=O)C(=O)/C(=C(/O)c2ccccc2)C1c1cc(OC)ccc1OC` (stereo not drawn), for which the inhibition is 69.8% (active).

Turning to `COC(=O)c1sc(N2C(=O)C(O)=C(C(=O)c3cc4ccccc4o3)C2c2ccc(OC)cc2)nc1C` (stereo not drawn), the inhibition is 3.6% (inactive).

Turning to `COc1ccc(/C(O)=C2/C(=O)C(=O)N(CCc3c(C)[nH]c4ccccc34)C2c2ccc(Cl)cc2)cc1` (stereo not drawn), the inhibition is 4.2% (inactive).

`COc1ccc(C2/C(=C(\O)c3ccccc3)C(=O)C(=O)N2c2ccc(C)c(Cl)c2)c(OC)c1` (stereo not drawn): the inhibition was -4.3% (inactive).

As to `COc1cc(C2C(C(=O)c3cc4ccccc4o3)=C(O)C(=O)N2CCCN(C)C)cc(OC)c1OC` (stereo not drawn), the inhibition is 14.6% (inactive).

For `Cc1onc(-c2c(Cl)cccc2Cl)c1C(=O)N1CCCC(C)C1` (stereo not drawn), the inhibition was -2.1% (inactive).

On to `COc1cccc(C2C(C(=O)c3cccs3)=C(O)C(=O)N2CCc2ccccc2)c1` (stereo not drawn), for which the inhibition was 15.8% (inactive).

Turning to `COc1ccc(-c2c(C(F)(F)F)oc3cc(OC(=O)c4ccc(C)cc4)ccc3c2=O)cc1OC`, the inhibition is -0.2% (inactive).

Regarding `O=C(c1ccccc1)N(Cc1ccco1)Cc1ccccc1Cl`, the inhibition was -5% (inactive).

As to `COc1ccc(/C(O)=C2/C(=O)C(=O)N(c3ccc(C)c(Br)c3)C2c2cccc(F)c2)cc1` (stereo not drawn), the inhibition is 20.6% (inactive).

With `COc1ccc(C2C(C(=O)c3cccs3)=C(O)C(=O)N2CCCN2CCOCC2)cc1` (stereo not drawn), the inhibition is 6.5% (inactive).

For the compound `CCC(C)(C(=O)NC1CCCCC1)N(C)C(=O)Cc1cccs1` (stereo not drawn), the inhibition is -25.1% (inactive).

Regarding `O=C1CC(c2cccc(Cl)c2Cl)C2=C(CC(c3cccs3)CC2=O)N1` (stereo not drawn), the inhibition is -15.7% (inactive).
